Where “and” joins values, the source holds several entries; their conditions need not be identical. Equal entries are not always repeated. Inconclusive results are not listed. Some compounds were tested as several samples or in several runs, with calls that do not always agree. Calls of active or inactive are those of the source. Unless noted, calls come from the whole dose curve; as a rule, active = well fitted curve in the direction sought with a large enough effect; inconclusive = small, poorly fitted or top-dose-only effect, or another doubt; inactive = no such curve, though single readings can be large; an effect the other way counts as inactive or inconclusive.
What was measured:
[1] = biological target: Cytochrome P450 1A2 (Homo sapiens) (UniProt P05177); assay: p450-cyp1a2 (AID 410; calls by dose curve; note: potency is the fitted concentration of half-maximal effect;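 for activity change, negative = inhibition: -100% = full effect of reference inhibitor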)
Chain of Cytochrome P450 1A2 (Homo sapiens) (P05177 whole entry, looked up): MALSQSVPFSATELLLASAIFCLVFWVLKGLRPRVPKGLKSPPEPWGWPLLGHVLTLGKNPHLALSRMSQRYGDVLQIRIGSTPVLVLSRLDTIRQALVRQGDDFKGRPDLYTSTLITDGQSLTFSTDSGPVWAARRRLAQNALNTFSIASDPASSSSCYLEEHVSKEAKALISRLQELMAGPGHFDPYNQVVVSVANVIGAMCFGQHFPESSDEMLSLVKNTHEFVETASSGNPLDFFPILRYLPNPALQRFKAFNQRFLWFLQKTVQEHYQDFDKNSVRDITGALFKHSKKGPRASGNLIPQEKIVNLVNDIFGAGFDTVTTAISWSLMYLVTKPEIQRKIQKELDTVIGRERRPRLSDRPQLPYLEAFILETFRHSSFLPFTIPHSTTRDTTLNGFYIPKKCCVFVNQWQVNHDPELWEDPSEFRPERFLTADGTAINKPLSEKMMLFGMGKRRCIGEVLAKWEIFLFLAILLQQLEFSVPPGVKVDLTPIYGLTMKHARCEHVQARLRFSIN
Outline: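 Read-out is luminescence from luciferin produced by CYP1A2 demethylation of Luciferin-ME (100uM, at Km). Detection reagent stopped the 60 min NADPH-dependent reaction; signals were normalized to 57 uM furafylline.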

[2] = biological target: Glucocorticoid receptor (Homo sapiens) (UniProt P04150); assay: GR-GFP Redistribution (AID 450;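 active = compounds whose dose series gives a full or clear partial fitted curve of increased nuclear translocation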; note: potency is the fitted concentration of half-maximal effect); details: U2OS GR-GFP nuclear translocation, laser cytometry, 2 h
Chain of Glucocorticoid receptor (Homo sapiens) (P04150 whole entry, looked up, the tested form may be a part): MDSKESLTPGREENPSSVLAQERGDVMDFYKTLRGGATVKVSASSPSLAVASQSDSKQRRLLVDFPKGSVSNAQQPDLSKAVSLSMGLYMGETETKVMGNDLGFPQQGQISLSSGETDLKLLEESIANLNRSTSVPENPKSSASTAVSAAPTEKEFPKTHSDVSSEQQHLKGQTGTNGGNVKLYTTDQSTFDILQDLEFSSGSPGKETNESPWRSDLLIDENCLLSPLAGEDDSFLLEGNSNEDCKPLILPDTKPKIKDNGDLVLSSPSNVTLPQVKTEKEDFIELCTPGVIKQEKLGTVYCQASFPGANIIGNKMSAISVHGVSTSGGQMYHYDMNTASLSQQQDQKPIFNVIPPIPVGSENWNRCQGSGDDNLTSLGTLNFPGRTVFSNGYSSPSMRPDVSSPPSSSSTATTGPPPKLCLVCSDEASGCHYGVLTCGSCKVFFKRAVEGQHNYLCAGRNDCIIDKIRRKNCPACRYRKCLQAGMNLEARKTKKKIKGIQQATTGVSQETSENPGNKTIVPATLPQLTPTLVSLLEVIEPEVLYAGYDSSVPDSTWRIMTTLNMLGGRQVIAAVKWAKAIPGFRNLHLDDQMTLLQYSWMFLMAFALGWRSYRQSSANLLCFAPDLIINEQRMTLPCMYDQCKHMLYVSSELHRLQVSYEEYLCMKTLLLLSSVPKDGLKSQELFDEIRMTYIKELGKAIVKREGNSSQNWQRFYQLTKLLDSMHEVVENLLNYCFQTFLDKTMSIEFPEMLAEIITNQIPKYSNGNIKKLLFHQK

[3] = biological target: Glucocorticoid receptor (Homo sapiens) (UniProt P04150); assay: GR-EFC Redistribution (AID 451; calls by dose curve; note: potency is the fitted concentration of half-maximal effect); details: CHO-K1 GR-EFC translocation, beta-gal luminescence, 2 h
Outline: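 CHO-K1 cells stably expressing nuclear-localized β-gal enzyme acceptor and GR fused C-terminally to the enzyme donor fragment; ligand-driven nuclear translocation restores β-gal by complementation. Compounds titrated up to 46 uM final, 2 h at 37 °C; luminescence read.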

[4] = biological target: Mitogen-activated protein kinase 10 (Mus musculus) (UniProt Q61831); assay: JNK3 AlphaScreen Assay (AID 530; active = well fitted curve in either direction with a large enough effect, not every such curve was filed as active;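 note: kinase came from lysate of stimulated human HepG2 cells; signal reports phosphorylation of biotinylated GST-cJun 1-79 at Ser73 with 10 µM ATP; % is set by controls: 0 for no effect and ±100 for the full control effect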)
Outline: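 Biotinylated GST-cJun(1-79) served as substrate for JNK3 in HepG2 lysates stimulated with IL-1beta and TNF-alpha. ATP was 10 uM final, pH 7.6. Ser73 phosphorylation was quantified by AlphaScreen (680 nm excitation).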

[5] = biological target: 3',5'-cyclic-AMP phosphodiesterase 4B (Homo sapiens) (UniProt Q07343); assay: qHTS Assay for Inhibitors of PDE-IV (AID 607; active = well fitted activation curve with a large enough effect in the main read-out, with a control signal flat, not every such curve was filed as active; note: % of control where 0% means no effect)
Chain of 3',5'-cyclic-AMP phosphodiesterase 4B (Homo sapiens) (Q07343 whole entry, looked up): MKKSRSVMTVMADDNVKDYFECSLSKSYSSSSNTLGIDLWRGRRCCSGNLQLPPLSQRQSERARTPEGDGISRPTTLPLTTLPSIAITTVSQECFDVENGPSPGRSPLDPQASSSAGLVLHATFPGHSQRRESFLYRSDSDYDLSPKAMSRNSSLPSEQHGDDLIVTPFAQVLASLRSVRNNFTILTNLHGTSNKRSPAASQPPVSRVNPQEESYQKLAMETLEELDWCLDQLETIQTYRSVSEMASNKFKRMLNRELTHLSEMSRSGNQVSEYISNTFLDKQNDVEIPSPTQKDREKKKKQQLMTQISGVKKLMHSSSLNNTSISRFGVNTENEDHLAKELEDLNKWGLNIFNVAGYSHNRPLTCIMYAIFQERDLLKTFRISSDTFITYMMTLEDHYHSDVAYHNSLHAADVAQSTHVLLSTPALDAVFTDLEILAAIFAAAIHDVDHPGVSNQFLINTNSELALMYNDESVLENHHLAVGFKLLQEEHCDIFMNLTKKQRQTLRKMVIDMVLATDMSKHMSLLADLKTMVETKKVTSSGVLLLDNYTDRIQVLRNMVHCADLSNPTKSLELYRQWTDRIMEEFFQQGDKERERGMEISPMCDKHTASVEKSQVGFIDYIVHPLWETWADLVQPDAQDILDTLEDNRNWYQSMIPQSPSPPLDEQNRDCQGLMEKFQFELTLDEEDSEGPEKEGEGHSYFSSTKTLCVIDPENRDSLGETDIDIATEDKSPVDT
Outline: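 ACTOne HEK293 cells carry a modified cAMP-gated CNG channel and express endogenous PDE4; plated 1000 cells/well, compounds up to 22.9 uM final. Membrane-potential dye fluorescence (ex 535/em 590) was read; parental cells received 10 uM forskolin + 100 uM RO 20-1724.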

[6] = biological target: Ubiquitin carboxyl-terminal hydrolase 1 (Homo sapiens) (UniProt O94782); assay: Inhibitors of USP1/UAF1: Pilot qHTS (AID 504865);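 note: rhodamine fluorescence freed from ubiquitin-rhodamine substrate followed over time; top concentration of the series differs between compounds; % is set by controls: 0 for no effect and ±100 for the full control effect; nearly all actives have a fitted effect of over 35% in size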
Chain of Ubiquitin carboxyl-terminal hydrolase 1 (Homo sapiens) (O94782 whole entry, looked up): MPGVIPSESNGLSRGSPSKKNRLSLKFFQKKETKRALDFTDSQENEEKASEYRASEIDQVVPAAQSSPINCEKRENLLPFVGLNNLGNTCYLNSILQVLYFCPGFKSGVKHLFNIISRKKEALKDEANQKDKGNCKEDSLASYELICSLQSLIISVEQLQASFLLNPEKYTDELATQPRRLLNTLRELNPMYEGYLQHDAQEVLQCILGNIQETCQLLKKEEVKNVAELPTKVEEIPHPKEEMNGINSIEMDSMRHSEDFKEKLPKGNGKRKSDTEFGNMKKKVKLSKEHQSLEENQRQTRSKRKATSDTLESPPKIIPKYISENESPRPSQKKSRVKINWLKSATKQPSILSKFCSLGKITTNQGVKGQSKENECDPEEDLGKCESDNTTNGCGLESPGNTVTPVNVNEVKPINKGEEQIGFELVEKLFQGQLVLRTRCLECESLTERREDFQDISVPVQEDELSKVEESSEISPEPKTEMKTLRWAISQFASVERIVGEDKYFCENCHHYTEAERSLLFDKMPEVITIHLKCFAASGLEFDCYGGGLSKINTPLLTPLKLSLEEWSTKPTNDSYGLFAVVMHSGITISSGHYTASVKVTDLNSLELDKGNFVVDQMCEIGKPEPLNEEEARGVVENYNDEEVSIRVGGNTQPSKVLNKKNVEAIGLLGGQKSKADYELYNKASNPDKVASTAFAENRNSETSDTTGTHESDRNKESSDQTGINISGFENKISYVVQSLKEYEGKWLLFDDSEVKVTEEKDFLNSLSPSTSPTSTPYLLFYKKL
Outline: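 Enzyme-free wells gave the negative control, while test wells held 1nM USP1/UAF1 preincubated with compound for 15 min at room temperature. Ub-Rho at 150nM final started the reaction, and fluorescence at 480/540 nm was recorded kinetically.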

[7] = biological target: DNA dC->dU-editing enzyme APOBEC-3G (Homo sapiens) (UniProt Q9HC16); assay: qHTS for inhibitors of Vif-A3G interactions: Validation (AID 588379); note: 0% is about no effect
Chain of DNA dC->dU-editing enzyme APOBEC-3G (Homo sapiens) (Q9HC16 whole entry, looked up): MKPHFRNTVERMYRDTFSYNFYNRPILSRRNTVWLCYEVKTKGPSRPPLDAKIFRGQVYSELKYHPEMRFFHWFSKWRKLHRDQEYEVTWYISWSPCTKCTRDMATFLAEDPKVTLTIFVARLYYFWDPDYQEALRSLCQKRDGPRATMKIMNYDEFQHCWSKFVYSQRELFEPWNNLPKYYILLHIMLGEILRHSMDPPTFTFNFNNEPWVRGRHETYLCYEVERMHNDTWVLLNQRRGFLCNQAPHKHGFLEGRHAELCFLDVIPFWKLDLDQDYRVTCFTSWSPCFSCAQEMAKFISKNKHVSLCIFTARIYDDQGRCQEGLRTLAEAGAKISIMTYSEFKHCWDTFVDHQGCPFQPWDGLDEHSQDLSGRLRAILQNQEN
Outline: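 Yellow fluorescence (Ex 488, Em 500-530) of Vif-coexpressing HeLa A3G-eYFP cells, scanned by Acumen cytometer, reports blocked A3G degradation. Cells plated at 700/well overnight at 37 deg C before compound addition, then a further overnight compound incubation at 37 deg C.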

[8] = system: Zika virus NS2B-NS3 protease; assay: Primary screen GU AMC qHTS for Zika virus inhibitors (AID 1347154);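 note: 0% = no-inhibitor control and -100% = no-enzyme control; nearly all actives have a fitted effect of over 70% in size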
Outline: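 Unlinked Zika NS2B hydrophilic domain/NS3 protease domain noncovalent complex (25 nM final) in 10 mM Tris-HCl pH 8.0, 0.01% Tween 20, with AMC peptide substrate. Fluorescence (ex 340, em 450 nm) change over 15 min, room temperature; percent inhibition fitted to 4-parameter Hill equation.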

[9] = Confirmatory qHTS for small molecule stabilizers of the endoplasmic reticulum resident proteome: Secreted ER Calcium Modulated Protein (SERCaMP) assay (AID 1508628); note: nearly all actives have a fitted effect of over 40% in size; note: potency is the fitted concentration of half-maximal effect
Outline: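 GLuc-SERCaMP-expressing SH-SY5Y cells, pretreated 16 h with compound, are challenged with thapsigargin to empty ER calcium stores; after 4 h, coelenterazine is added directly to the medium and luminescence is imaged.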

[10] = biological target: Cytochrome P450 2C9 (Homo sapiens) (UniProt P11712); assay: qHTS Assay for Inhibitors and Substrates of Cytochrome P450 2C9 (AID 883); note: potency is the fitted concentration of half-maximal effect; nearly all actives have a fitted effect of over 60% in size
Chain of Cytochrome P450 2C9 (Homo sapiens) (P11712 whole entry, looked up): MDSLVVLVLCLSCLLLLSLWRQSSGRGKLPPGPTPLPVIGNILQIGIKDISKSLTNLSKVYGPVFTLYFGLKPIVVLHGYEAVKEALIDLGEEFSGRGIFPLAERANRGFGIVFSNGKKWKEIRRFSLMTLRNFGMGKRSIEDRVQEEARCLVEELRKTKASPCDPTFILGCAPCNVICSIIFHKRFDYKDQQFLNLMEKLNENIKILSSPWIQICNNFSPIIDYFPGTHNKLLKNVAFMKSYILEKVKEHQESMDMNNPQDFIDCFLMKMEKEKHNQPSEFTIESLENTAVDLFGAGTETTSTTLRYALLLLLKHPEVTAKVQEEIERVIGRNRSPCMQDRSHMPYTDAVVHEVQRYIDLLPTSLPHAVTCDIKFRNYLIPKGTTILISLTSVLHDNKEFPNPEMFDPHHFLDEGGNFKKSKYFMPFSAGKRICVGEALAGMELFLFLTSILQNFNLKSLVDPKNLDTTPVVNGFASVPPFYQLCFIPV
Outline: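 Human CYP2C9 (10nM) hydroxylated Luciferin-H (100uM, at its KM) to luciferin in 25mM KPO4. Compound was preincubated 10 min at 37C, then NADPH regeneration started a 60 min reaction at 37C. Luminescence was read after detection reagent, normalized to 57uM sulphaphenazole.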

[11] = biological target: Cytochrome P450 3A4 (Homo sapiens) (UniProt P08684); assay: qHTS Assay for Inhibitors and Substrates of Cytochrome P450 3A4 (AID 884); note: potency is the fitted concentration of half-maximal effect; nearly all actives have a fitted effect of over 50% in size
Chain of Cytochrome P450 3A4 (Homo sapiens) (P08684 whole entry, looked up): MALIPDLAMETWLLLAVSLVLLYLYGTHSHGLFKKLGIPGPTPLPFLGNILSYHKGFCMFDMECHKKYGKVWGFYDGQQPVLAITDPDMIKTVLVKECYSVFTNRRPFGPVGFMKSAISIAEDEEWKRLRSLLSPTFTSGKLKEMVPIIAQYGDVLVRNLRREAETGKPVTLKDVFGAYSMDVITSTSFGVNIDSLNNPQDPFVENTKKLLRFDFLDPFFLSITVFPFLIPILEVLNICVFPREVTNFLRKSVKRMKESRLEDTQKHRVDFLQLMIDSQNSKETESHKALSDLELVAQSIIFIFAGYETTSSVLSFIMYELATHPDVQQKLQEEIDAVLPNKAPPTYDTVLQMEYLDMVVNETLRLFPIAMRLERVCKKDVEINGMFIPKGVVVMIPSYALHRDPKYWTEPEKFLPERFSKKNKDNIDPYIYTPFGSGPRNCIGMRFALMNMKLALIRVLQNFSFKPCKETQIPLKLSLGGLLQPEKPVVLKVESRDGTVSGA
Outline: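 Luminescent readout of luciferin produced by CYP3A4 (20 nM) dealkylation of Luciferin-PPXE, 25 uM (its KM). NADPH-driven reaction ran 60 min at RT after 10 min compound preincubation; data scaled to 57 uM ketoconazole as 100% inhibition.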

[12] = biological target: Cytochrome P450 3A4 (Homo sapiens) (UniProt P08684); assay: qHTS Assay for Activators of Cytochrome P450 3A4 (AID 885); note: nearly all actives have a fitted effect of over 65% in size
Outline: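 CYP3A4 activity: Luciferin-PPXE O-dealkylation, 25uM substrate, 200mM KPO4, RT throughout. Read-out is luciferase luminescence; higher values reflect activation.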

[13] = biological target: Cytochrome P450 2C19 (Homo sapiens) (UniProt P33261); assay: qHTS Assay for Inhibitors and Substrates of Cytochrome P450 2C19 (AID 899); note: nearly all actives have a fitted effect of over 60% in size; note: potency is the fitted concentration of half-maximal effect
Chain of Cytochrome P450 2C19 (Homo sapiens) (P33261 whole entry, looked up): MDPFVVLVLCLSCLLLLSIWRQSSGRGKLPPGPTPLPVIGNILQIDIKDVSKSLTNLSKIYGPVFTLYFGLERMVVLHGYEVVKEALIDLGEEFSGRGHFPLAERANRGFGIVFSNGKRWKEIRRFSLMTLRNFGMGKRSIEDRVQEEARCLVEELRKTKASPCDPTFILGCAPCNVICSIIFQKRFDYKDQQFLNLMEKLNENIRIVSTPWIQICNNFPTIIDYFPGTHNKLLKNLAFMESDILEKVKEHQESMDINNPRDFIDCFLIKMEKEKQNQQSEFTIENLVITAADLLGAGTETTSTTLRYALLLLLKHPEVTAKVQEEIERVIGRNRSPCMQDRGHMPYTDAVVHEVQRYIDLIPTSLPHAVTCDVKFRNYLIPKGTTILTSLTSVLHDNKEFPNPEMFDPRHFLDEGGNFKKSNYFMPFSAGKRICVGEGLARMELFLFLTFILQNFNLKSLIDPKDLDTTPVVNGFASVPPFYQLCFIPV
Outline: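 Human CYP2C19 (5nM) with Luciferin-H EGE at 10uM (its KM) in 50mM KPO4 was preincubated with compound for 10 min at 37C. NADPH regeneration started a 60 min 37C reaction. Luciferin was read by luminescence, normalized to 57uM ketoconazole.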

[14] = qHTS Assay for Lipid Storage Modulators (AID 1519; calls by dose curve; for activity change, negative = inhibition: % is set by controls: 0 for no effect and ±100 for the full control effect); details: Drosophila S3 cells, BODIPY lipid droplet/cell ratio, laser cytometry, cells loaded with oleic acid
Outline: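 Cells seeded at 5,000 per well were treated with compounds over a concentration series and loaded with oleic acid (400 uM, as added). Lipid droplet fluorescence (488 nm excitation, 500-530 nm channel) was read by laser-scanning cytometry and normalized to 20 uM Triacsin C.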

[15] = Counterscreen qHTS for small molecule stabilizers of the endoplasmic reticulum resident proteome: GLuc-NoTag assay (AID 1508627); note: potency is the fitted concentration of half-maximal effect;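 for activity change, negative = inhibition: 0% = thapsigargin alone and -100% = DMSO vehicle control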
Outline: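 Secreted GLuc lacking the SERCaMP modification is measured in SH-SY5Y cells exposed to compound for 19 h and then to thapsigargin (100 nM, 4 h) to deplete ER calcium; hits retested at 11 concentrations, up to 76.6 uM.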

[16] = biological target: Cytochrome P450 2D6 (Homo sapiens) (UniProt P10635); assay: qHTS Assay for Inhibitors and Substrates of Cytochrome P450 2D6 (AID 891); note: potency is the fitted concentration of half-maximal effect; nearly all actives have a fitted effect of over 60% in size
Outline: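 Luminescent read-out of luciferin formed by 5 nM human CYP2D6 demethylating 30 uM Luciferin-ME EGE (Km level) over 60 min at room temperature after NADPH regeneration addition. Data normalized to full inhibition by 1.43 uM quinidine.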

[17] = Primary qHTS for small molecule stabilizers of the endoplasmic reticulum resident proteome: Secreted ER Calcium Modulated Protein (SERCaMP) assay (AID 1508630); note: potency is the fitted concentration of half-maximal effect; for activity change, negative = inhibition: % is set by controls: 0 for no effect and ±100 for the full control effect
Outline: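 The SH-SY5Y reporter protocol was run at 3 concentrations up to 38.3 uM (primary) or 11 concentrations (follow-up): 16 h compound, 100 nM thapsigargin for 4 h, then extracellular luciferase luminescence.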

N[C@@H](Cc1cc(CP(=O)(O)O)cc(-c2ccccc2Cl)c1)C(=O)O
inactive: Potency [1] | Potency [2] > 46 µM | Potency [3] > 46 µM | Potency [4] | Potency [5] | Potency [6] | Potency [7] | Potency [8] | Potency [9]

C=C[C@@]1(C)CC(=O)[C@@]2(O)[C@@]3(C)[C@@H](O)CCC(C)(C)[C@@H]3[C@H](OC(=O)CCN(C)C)[C@H](OC(C)=O)[C@@]2(C)O1
-14.6%: max response ([14]; measured here: cell count channel max response)
inactive: Potency [2] > 46 µM | Potency [3] > 46 µM | Potency [12] | activity change, negative = inhibition ([14]; at 57.5 µM (top of the series)) -1.7% | Potency [6] | Potency [7] | Potency [8] | Potency [15]
active: Potency [10] 0.126 µM | Potency [11] 2.51 µM | Potency [13] 0.251 µM | Potency [9] 14.1 µM
-17.4%: max response ([14]; measured here: lipid channel max response)

NC(=NC1C2CC3CC(C2)CC1C3)Nc1ccc(I)cc1 (stereo not given)
active: Potency [1] 39.8 µM | Potency [16] 0.0398 µM | Potency [13] 5.01 µM | Potency [15] 31.6 µM
inactive and 4.47 µM (active): Potency [17]
inactive: Potency [2] > 46 µM | Potency [3] > 46 µM | Potency [4] | Potency [12] | Potency [6] | Potency [7] | Potency [8] | Potency [9]

CCOC(=O)c1c(C)[nH]c2ccc3c(c12)CN1CCc2cc(OC)ccc2[C@@H]1O3
inactive: Potency [2] > 46 µM | Potency [3] > 46 µM | Potency [4] | Potency [12] | Potency [13] | Potency [6] | Potency [7] | Potency [8] | Potency [9]
active: Potency [1] 0.158 µM

N#Cc1cc2c(OCC(O)CN3CCN(C(c4ccccc4)c4ccccc4)CC3)cccc2[nH]1 (stereo not given)
3.98 µM (active) and inactive: Potency [9]
inactive: Potency [8] | Potency [15]

O=S(=O)(c1cccc2cnccc12)N1CCNCC1
inactive: Potency [2] > 46 µM | Potency [3] > 46 µM | Potency [4] | Potency [12] | Potency [6] | Potency [7] | Potency [8] | Potency [9]

CN(Cc1ccccc1)C(=O)[C@H](Cc1ccc2ccccc2c1)NC(=O)[C@@H]1CCCN1C(=O)Nc1ccccc1[N+](=O)[O-]
active: Potency [9] 10 µM
inactive: Potency [8] | Potency [15]

— PubChem BioAssay (NCATS)
